Laboratory results as given in PubChem BioAssay AID720597 (Broad Institute, 2013).
Entries with a potency or affinity are not part of this list. Active and inactive are the calls of the source.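 How the source made its calls: active means fitted half-maximal dose no more than twice the top valid tested dose, for compounds that lower signal; inconclusive means fit invalid, or curve flat with activity between -70 and -30; inactive means potency past limit, curve flat within ±30, or signal increasing.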

Molecular target: NAD-dependent protein deacylase sirtuin-5, mitochondrial (Homo sapiens) (UniProt Q9NXA8)
Test: blockers of sirtuin-5 peptide desuccinylation – biochemical, fluorescence imaging, cherry-pick, set 6, dose response (AID 720597);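 further: lower AMC signal can also come from blocking the trypsin step; 0% = median of neutral control wells and -100% = median of positive control wells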
Conditions: Purified SirT5, succinyl-peptide-AMC/trypsin fluorescence; series mostly up to 15 µM; activity change, negative = inhibition: at the top concentration

Sequence of NAD-dependent protein deacylase sirtuin-5, mitochondrial (Homo sapiens) (Q9NXA8 whole entry, looked up): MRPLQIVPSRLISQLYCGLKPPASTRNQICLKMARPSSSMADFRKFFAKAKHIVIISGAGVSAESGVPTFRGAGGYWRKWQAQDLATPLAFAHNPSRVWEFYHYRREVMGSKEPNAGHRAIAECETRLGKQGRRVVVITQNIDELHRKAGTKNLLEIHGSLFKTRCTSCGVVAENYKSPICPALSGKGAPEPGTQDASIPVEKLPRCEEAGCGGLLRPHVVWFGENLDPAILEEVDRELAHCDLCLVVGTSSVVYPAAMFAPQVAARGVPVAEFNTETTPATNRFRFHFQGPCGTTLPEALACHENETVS

Activity change, negative = inhibition, inactive:
C[C@@H]1CN([C@@H](C)CO)C(=O)c2cc(-c3cccnc3)cnc2O[C@H]1CN(C)C(=O)Nc1ccc2c(c1)OCO2 19.3%
C[C@@H]1CN([C@@H](C)CO)C(=O)c2cc(NS(=O)(=O)c3cccs3)ccc2O[C@@H](C)CCCCO[C@@H]1CN(C)Cc1ccc(C(F)(F)F)cc1 -16.5%
CCCC(=O)Nc1ccc2c(c1)OC[C@H](C)N(Cc1ccccc1)C[C@H](C)[C@@H](OC)CN(C)C2=O -21.2%
C[C@@H]1CN([C@H](C)CO)C(=O)CCCn2cc(nn2)CO[C@H]1CN(C)S(=O)(=O)c1ccc(F)cc1 -5.68%
COc1ccc(NC(=O)N(C)C[C@H]2Oc3ccc(NS(=O)(=O)c4ccc(F)cc4)cc3C(=O)N([C@H](C)CO)C[C@H]2C)cc1 -20.5%
COc1ccc(NC(=O)N(C)C[C@H]2Oc3ccc(NS(=O)(=O)c4ccc(F)cc4)cc3C(=O)N([C@@H](C)CO)C[C@@H]2C)cc1 30.1%
COCCNC(=O)c1cc2c(c(-c3cccc(-c4cccc(F)c4)c3)n1)[C@H](CCO)N(S(=O)C(C)(C)C)C2 (stereo partly specified) -23.3%
C[C@@H]1CN([C@@H](C)CO)C(=O)c2cc(NC(=O)CCN3CCOCC3)ccc2O[C@H]1CN(C)Cc1ccc(C(F)(F)F)cc1 -9.07%
CN(C)CC#Cc1ccc([C@@H]2[C@@H](CO)N3C(=O)CN(C(=O)c4cccc(F)c4)C[C@@H]23)cc1 -6.67% [at 16 µM]
CC(=O)N(C)C[C@@H]1Oc2ncc(-c3ccccc3C)cc2C(=O)N([C@H](C)CO)C[C@H]1C -1.22%
C[C@H](O)C#Cc1ccc2c(c1)O[C@H](CN(C)Cc1ccc(-c3ccccc3)cc1)[C@H](C)CN([C@H](C)CO)S2(=O)=O -26.1%
